# Tests used:
# [1] = tested on: Falciformispora senegalensis CBS197.79; assay: growth relative to untreated control; higher = less inhibition, active = 20 or less
# Summary of the method: (§1)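 Hyphal fragments of M. mycetomatis MM55 or F. senegalensis CBS197.79 were suspended in colourless RPMI 1640 with L-glutamine and MOPS at 68–72% transmission at 660 nm. They were exposed in 96-well plates to compound at 100 or 25 µM for 7 days at 37 °C. Viability was read with MTS (2 h, 490 nm) or resazurin (600 nm). Growth is metabolic activity relative to the untreated growth control, both corrected with a medium-plus-dye blank.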
# [2] = tested on: Madurella mycetomatis MM55; assay: as above
# Summary of the method: as §1
SMILES,growth ([1]; 25 µM),growth ([1]; 100 µM),growth ([2]; 25 µM),growth ([2]; 100 µM)
Cn1nc(-c2cccc(CNC3CCc4ccc(O)cc43)c2)c2cnc(NC3CCCC3)nc21 (stereo not given),18% (active),21.3% (inactive),5.13% (active),10.2% (active)
N#Cc1cccc(C(=O)NC2CCN(c3ccnc(Nc4ccc(F)cc4)n3)C2)c1 (stereo not given),89.5% (inactive),88.1% (inactive),84.1% (inactive),85.8% (inactive)
COc1ccc(Cl)cc1-c1nc(C(=O)NCCN2CCCCC2)c(C(C)C)s1,94.5% (inactive),77.6% (inactive),14.8% (active),6.6% (active)
CCOc1ccc(-c2nc(NC(=O)Cc3cccc(OC)c3)sc2C)cc1,93.7% (inactive),80.5% (inactive),99.6% (inactive),83.1% (inactive)
Cc1cc(Nc2cn3cc(-c4cnn(C(F)F)c4)ccc3n2)nc(C)n1,94.1% (inactive),83.8% (inactive),95.2% (inactive),58.6% (inactive)
CCOC(=O)NCCOc1cnn(Cc2ccccc2)c(=O)c1,91.1% (inactive),101% (inactive),100% (inactive),97.3% (inactive)
Cn1nc(-c2cccc(C#N)c2)c2cc(-c3n[nH]c(C4CCCN4)n3)ccc21 (stereo not given),98.7% (inactive),94.2% (inactive),92.7% (inactive),74.9% (inactive)
CC(C)n1ncc2c(C(=O)N3CCCc4ccccc43)cc(-c3ccccc3)nc21,82.5% (inactive),89.8% (inactive),71.5% (inactive),59.8% (inactive)
O=C(NC1CCCc2c1[nH]c1ccc(Cl)cc21)c1ccccn1 (stereo not given),107% (inactive),103% (inactive),35.3% (inactive),9.39% (active)
Cc1cc(C)c2cc(C(=O)N[C@@H](C)c3ccccc3)[nH]c2c1,86.1% (inactive),87.5% (inactive),7.91% (active),69.4% (inactive)
Oc1ccccc1CCNC1CCc2ccc(F)cc21 (stereo not given),107% (inactive),115% (inactive),32.8% (inactive),34% (inactive)
c1ccc(CCc2nc3cccnc3n2C2CCN(C3CCN(Cc4ccccc4)CC3)CC2)cc1,86.3% (inactive),49.8% (inactive),63.2% (inactive),5.59% (active)
Cc1onc(-c2ccccc2)c1-c1ccc(S(N)(=O)=O)cc1,97% (inactive),105% (inactive),117% (inactive),91.1% (inactive)
O=C(c1ccc(Nc2nccc(-c3ccc(Cl)cc3)n2)cc1)N1CCS(=O)(=O)CC1,80.5% (inactive),98.8% (inactive),76.8% (inactive),81.3% (inactive)
FC(F)(F)c1cc(Cl)cc(Nc2nc3cnc(NC4CCOCC4)nc3n2C2CCNCC2)c1,93.9% (inactive),79.8% (inactive),111% (inactive),5.14% (active)
